The values below come from PubChem BioAssay (NCI).

The panel holds about 83,000 compounds, 20% with a hit somewhere; the sample as a whole holds those more often.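 The endpoint reported here, percent growth, reads 100 for growth as untreated, 0 for no net growth and -100 for all cells dead.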 Values without a mark were called inactive. Calls of active or inactive are those of the source. How the source made its calls: active means growth percent below 10; inactive means the rest.

Assay in all cases: NCI-60 one-dose screen, 48 h (100 = growth as untreated, 0 = no growth, -100 = all killed)
Holding throughout (details): 10 µM unless noted

Assay [1] has as its system SK-MEL-2 melanoma.
Assay [2] relates to EKVX NSCLC.
The subject of assay [3] is SN12C renal.
Assay [4] concerns UO-31 renal.
Assay [5] has as its system TK-10 renal.
The subject of assay [6] is ACHN renal.
In assay [7] the test system is CAKI-1 renal.
In assay [8] the test system is A498 renal.
Assay [9] deals with CCRF-CEM leukemia.
Assay [10] relates to MOLT-4 leukemia.

With `CN(C)c1nc(NCCNS(=O)(=O)c2ccc(C3=Nc4c(N)nc(N)nc4NC(c4ccc(F)cc4)C3)cc2)nc(Nc2ccc(F)cc2)n1` (stereo not given), the growth in assay [1] is 58.7%; in assay [2] it was 47.5%; in [3] it was 42.7%; in assay [4], 82.9%; in assay [5] it was 65.9%; in [6] it was 77.1%. In addition, the growth was 64.4% in assay [7], 53.3% in assay [8], 8.67% (active) in assay [9] and 6.56% (active) in [10].
As to `C=C1CC[C@@H]2[C@]3(C)COC(c4ccccc4)O[C@@H]3CC[C@@]2(C)[C@@H]1C/C=C1/C(=O)OCC1OC(C)=O` (stereo not given in full), the growth in [1] is -61.5% (active); in assay [2], 21.8%; in [3], -96.9% (active); in assay [4], -94.1% (active); in [5], -21.2% (active); in assay [6] it was -100% (active). In addition, the growth in assay [7] is 20.6%; in assay [8] it was 129%; in assay [9] it was -29.3% (active); in assay [10] it was -28.7% (active).
For `Cn1cc(-c2cc(N)n3nc(-c4c[nH]c5ccccc45)cc3n2)c2cc(Br)cnc21`, the growth was -72.6% (active) in assay [1]; -60.4% (active) in [2]; -81.5% (active) in assay [3]; -42.1% (active) in assay [4]; -58.2% (active) in assay [5]; -74.6% (active) in assay [6]. Also, the growth in assay [7] is -36% (active); in assay [8], -28.6% (active); in assay [9], -36.2% (active); in assay [10], -52% (active).
`COc1cc(C2CC(c3cc(OC)c(OC)c(OC)c3)=NN2C(C)=O)ccc1OCc1ccccc1` (stereo not given): the growth in [1] is 21.3%; in assay [2] it was 32.6%; in assay [3] it was 41.1%; in assay [4], 8.63% (active); in assay [5], 32.1%; in assay [6] it was 28.2%. For the same compound, the growth in [7] was 29%; in assay [8], 55.1%; in assay [9], 40.2%; in assay [10], 8.79% (active).
With `CSc1ccc(NC(=O)c2ccc3nn(/C(C#N)=C/c4ccccn4)nc3c2)cc1`, the growth is -89.9% (active) in assay [1]; -99% (active) in assay [2]; -65.7% (active) in [3]; -99% (active) in assay [4]; -94.7% (active) in [5]; -95.3% (active) in assay [6]. The growth in assay [7] is -90.9% (active); in assay [8], -33.9% (active); in assay [9] it was -47.8% (active); in assay [10], -20.4% (active).
For `COC(OC)C1=C(C)OC(N)=C(C#N)C12C(=O)Nc1ccccc12` (stereo not given), the growth in assay [1] was 96.2%; in assay [2], 99.7%; in assay [3], 93.3%; in [4], 70.3%; in assay [5], 161%; in assay [6], 84.9%. Moreover, the growth in assay [7] is 108%; in assay [8] it was 125%; in assay [9] it was 54.6%; in assay [10], 95.9%.
In the case of `O=C(/C=C/Nc1ccc(Cl)cc1)c1ccc2c(c1)Nc1ccccc1S2`, the growth in assay [1] was 55.1%; in [2] it was 55.8%; in [3], 61.8%; in assay [4], 36.1%; in [5] it was 72%; in assay [6] it was 30.7%. Moreover, the growth is 38.3% in assay [7], 108% in assay [8], 81.1% in assay [9] and 66.2% in assay [10].
With `N#Cc1ccc(/C=N/NC(=O)c2[nH]c3ccc(Br)cc3c2-c2ccccc2)o1`, the growth was 22.9% in assay [1]; 12.9% in assay [2]; 5.87% (active) in [3]; 24.8% in assay [4]; 27.8% in [5]; 8.88% (active) in assay [6]. For the same compound, the growth in assay [7] was 26.9%; in assay [8] it was 78.1%; in assay [9] it was -3.51% (active); in assay [10], 1.36% (active).
Regarding `CSc1ccc(C(=O)Nc2ccc3nn(/C(C#N)=C/c4ccccn4)nc3c2)cc1`, the growth was -77.8% (active) in assay [1]; -96.3% (active) in [2]; -45.5% (active) in assay [3]; -100% (active) in [4]; -96.7% (active) in assay [5]; -96% (active) in assay [6]. Besides, the growth is -42.9% (active) in assay [7], 56.8% in assay [8], -33.8% (active) in assay [9] and -24.9% (active) in assay [10].
Regarding `C=CC[N+](C)(C)CCn1c2ccccc2c2nc3cc(C)c(C)cc3nc21`, the growth in assay [1] is 112%; in [2] it was 89.7%; in [3], 14.2%; in assay [4] it was 71%; in assay [5], 106%; in [6], 107%. Also, the growth in [7] is 90%; in assay [8] it was 115%; in [9], 102%; in [10], 116%.
Consider `COc1cc2nc(SCc3ccccc3)n(-c3ccc(Cl)cc3)c(=O)c2cc1OC`, for which the growth was 28.3% in [1]; -13.1% (active) in assay [2]; -11.3% (active) in assay [3]; -38.8% (active) in assay [4]; -38.8% (active) in assay [5]; -66.4% (active) in [6]. Besides, the growth in assay [7] is -75.5% (active); in [8] it was 7.03% (active); in [9] it was 18.5%; in assay [10], 43.1%.
With `Cc1ccc(/C=C/c2n(Cc3ccc4ccccc4c3)c3ccccc3[n+]2Cc2ccc3ccccc3c2)cc1`, the growth in [1] was -97.7% (active); in assay [2], -95.7% (active); in assay [3] it was -56.1% (active); in assay [4], -96% (active); in assay [5] it was -80% (active); in [6], -96.1% (active). Moreover, the growth in assay [7] is -94.6% (active); in assay [8], -82.5% (active); in assay [9] it was -66.1% (active); in assay [10], -25.9% (active).
With `Nc1nc(-c2ccccc2)c(N=Nc2ccc(Cl)cc2[N+](=O)[O-])s1`, the growth was 90.4% in [1]; 76.8% in [2]; 96% in assay [3]; 65.2% in assay [4]; 169% in assay [5]; 101% in assay [6]. In addition, the growth in assay [7] is 82.5%; in assay [8] it was 92%; in assay [9], 101%; in assay [10] it was 100%.
